The record followed here is ChEMBL document CHEMBL3988442, “University of Dundee, Small-Polar-MMV Screening Library” (2021).

For some assays here: Potency and affinity values are given separately.

In one experiment the target is T1, Ubiquitin-activating enzyme e1, putative (Leishmania donovani (strain BPK282A1)) (UniProt E9BSI1).
T1 sequence (whole entry): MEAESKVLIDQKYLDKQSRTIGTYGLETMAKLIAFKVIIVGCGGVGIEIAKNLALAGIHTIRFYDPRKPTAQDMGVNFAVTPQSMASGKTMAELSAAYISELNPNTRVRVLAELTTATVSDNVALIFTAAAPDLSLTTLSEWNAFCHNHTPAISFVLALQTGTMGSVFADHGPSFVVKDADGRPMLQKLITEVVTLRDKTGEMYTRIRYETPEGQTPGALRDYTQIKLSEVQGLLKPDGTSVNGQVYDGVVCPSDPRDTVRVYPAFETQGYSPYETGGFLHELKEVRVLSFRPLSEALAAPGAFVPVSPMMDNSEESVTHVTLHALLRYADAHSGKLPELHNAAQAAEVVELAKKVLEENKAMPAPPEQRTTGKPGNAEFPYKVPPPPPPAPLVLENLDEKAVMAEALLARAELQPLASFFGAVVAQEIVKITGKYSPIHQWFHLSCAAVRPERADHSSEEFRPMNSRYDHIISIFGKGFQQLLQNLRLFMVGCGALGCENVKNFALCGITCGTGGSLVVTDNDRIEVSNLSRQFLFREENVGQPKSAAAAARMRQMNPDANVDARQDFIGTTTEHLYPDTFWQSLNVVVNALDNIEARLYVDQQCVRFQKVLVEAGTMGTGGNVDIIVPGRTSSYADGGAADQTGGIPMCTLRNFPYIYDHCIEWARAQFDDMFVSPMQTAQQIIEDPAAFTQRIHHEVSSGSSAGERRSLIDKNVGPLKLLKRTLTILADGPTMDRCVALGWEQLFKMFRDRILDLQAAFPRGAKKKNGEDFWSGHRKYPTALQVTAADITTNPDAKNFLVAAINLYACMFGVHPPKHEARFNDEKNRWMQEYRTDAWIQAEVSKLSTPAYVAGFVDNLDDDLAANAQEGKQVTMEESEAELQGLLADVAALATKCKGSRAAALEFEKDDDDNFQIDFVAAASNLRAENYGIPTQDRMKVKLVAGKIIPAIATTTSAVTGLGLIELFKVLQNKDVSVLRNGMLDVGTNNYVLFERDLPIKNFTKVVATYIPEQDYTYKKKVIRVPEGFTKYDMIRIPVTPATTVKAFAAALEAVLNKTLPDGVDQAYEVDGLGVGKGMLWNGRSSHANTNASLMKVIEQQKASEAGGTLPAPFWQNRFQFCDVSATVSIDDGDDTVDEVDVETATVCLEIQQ
As to the kind of experiment: Leishmania donovani Ubiquitin Activating Enzyme (LdE1). Type of experiment: functional. Also on record: scale not given: direction of the effect not stated beside the values. The note with it: 30 µM.
For `O=S(=O)(NCCN1CCCCC1Cn1cncn1)c1ccccc1` (stereo not given), the Percent Effect came out at 0%.
Consider `Cc1cccc(N2CC[C@@H]3CN(Cc4csc(C)n4)CCO[C@@H]3C2)n1`, for which the Percent Effect is -14.3%.
Regarding `CCc1nc(C2CCCN2C(=O)C2=COCC2)no1` (stereo not given), the Percent Effect worked out at 0%.
Take `O=C(NCCOc1ccc2c(c1)OCO2)N1CCC1`: the Percent Effect was found to be 20.8%.
Regarding `COCCN1C(=O)CCC12CCN(C(=O)NC(C)C)CC2`, the Percent Effect stood at 3.9%.
`O=C1CN(Cc2ccc(-c3ccccc3C(=O)O)cc2)CCN1`: the Percent Effect is 12%.
Take `CC(C)c1cc(C(=O)NCCN2CCCS2(=O)=O)n[nH]1`: the Percent Effect was found to be 15.4%.
Still for that read-out and setting: next, `Cc1cnc(CN2CCCC(c3cc(C(F)(F)F)[nH]n3)C2)cn1` (stereo not given): 2.67%.
The same measure, in the same setting: next, `COCCOc1cccc(C(=O)N2CCCC(n3cccn3)C2)c1` (stereo not given): 2.6%.
On to `Cc1cc(CN(C)C(=O)NCC(C)N2CCc3ccccc32)no1` (stereo not given), for which the Percent Effect is -2.6%.
Regarding `CCn1cnnc1CNC(=O)N1CCOCC1`, the Percent Effect worked out at 0%.
Consider `Cn1nc2c(cc1=O)CN(Cc1nnc(C3CC3)o1)CC2`, for which the Percent Effect was 51.3%.
For the molecule `Fc1cnc(N2CCOC3(CCN(Cc4ccsc4)CC3)C2)nc1`, the Percent Effect is 3.9%.
Consider `OCC1CCCCN1c1ccc(-c2nc(-c3ccccc3F)no2)cn1` (stereo not given), for which the Percent Effect was -5.41%.
The same measure, in the same setting: next, `CCc1cc(C(=O)N2CCC(Nc3ccc(C)nn3)CC2)sc1C`: 10.7%.
In the case of `CC(=O)N1CCCN(CC(C)(O)c2cccc(C(F)(F)F)c2)CC1` (stereo not given), the Percent Effect came to 10.4%.
`CC(C)c1ncncc1C(=O)NCCN1CCCS1(=O)=O`: the Percent Effect stood at 5.13%.
Regarding `Cn1cc(-c2nc(CN3CCc4c(ncn4C4CC4)C3)cs2)cn1`, the Percent Effect was -2.6%.
Take `CC(C)n1ccnc1C1CCN(C(=O)c2cc[nH]n2)CC1`: the Percent Effect was found to be 8.11%.
`O=C(C1CCOC1)N1CC[C@@H](O)[C@@H]1Cc1ccccc1` (stereo not given in full): the Percent Effect was -14.3%.
On to `O=C(c1cccnc1)N1CCn2nnc(COc3cccnc3)c2C1`, for which the Percent Effect was 1.3%.
`Cc1[nH]/c(=N\C(=O)c2csc(NC3CC3)n2)sc1C`: the Percent Effect was determined as 8.11%.
Consider `O=C(CSc1ccc(F)c(F)c1)NS(=O)(=O)c1ccc2c(c1)OCCO2`, for which the Percent Effect is 2.56%.
Regarding `O=C(C1CCOCC1)N1CC[C@H]2C[C@@H](c3ccncn3)O[C@@H]2C1`, the Percent Effect was determined as 3.9%.
As for `Cc1ccc(OCC(=O)NS(=O)(=O)c2c(C)noc2C)cc1C`, the Percent Effect is -5.13%.
On to `CCn1nc2c(cc1=O)CN(CC(=O)Nc1nc(C)c(C)s1)CC2`, for which the Percent Effect is 0%.
On the same count and under the same terms, next, `Cc1[nH]/c(=N\C(=O)c2csc(NCC(C)C)n2)sc1C`: 5.41%; `COCCN1CCCN(C(=O)NC(C)Cn2cccn2)CC1` (stereo not given): 15.6%; `CC(Nc1cccc(CN2CCOC2=O)c1)C(=O)N1CCNC1=O` (stereo not given): 7.69%.
For `CCn1ccnc1CN1CCCN(C(=O)c2cccc(C#N)c2)CC1`, the Percent Effect worked out at 2.56%.
`CN(C)CCN1CCCC12CCN(C(=O)c1cccn1C)CC2`: the Percent Effect was -1.3%.
Consider `O=C(CN1CCCC(c2ccc(C(=O)O)cc2)C1)NC1CC1` (stereo not given), for which the Percent Effect stood at 5.41%.
As to `CN(Cc1noc(C2CC2)n1)C1CCN(Cc2nnc(C3CC3)o2)C1` (stereo not given), the Percent Effect was determined as 15.6%.
In the case of `Cc1occc1C(=O)N1CCC2(CCC(C(=O)NCC3CC3)O2)CC1` (stereo not given), the Percent Effect was 19.5%.
Take `O=C1C(NCc2nnc3n2CCCC3)CCN1c1ccccc1` (stereo not given): the Percent Effect amounted to 10.3%.
For the molecule `COc1ccccc1OC1CCN(Cc2cnc(N(C)C)nc2)CC1`, the Percent Effect stood at 0%.
Regarding `Cc1nccn1-c1cccc(C2CCCN(C(=O)c3cc[nH]n3)C2)n1` (stereo not given), the Percent Effect was 25.3%.
On to `Cc1ccc(CN2CCC(c3nnc(CN4CCCCC4)n3C)CC2)o1`, for which the Percent Effect worked out at 0%.
`Cc1c(F)cc(C(=O)O)cc1S(=O)(=O)Nc1cccc(C(F)F)c1`: the Percent Effect is -2.56%.
As to `Cc1noc(C(C)C)c1C(=O)NCCCOC(C)C`, the Percent Effect came to 2.6%.

For another experiment, the target named is Sialic acid-binding Ig-like lectin 9 (Homo sapiens) (UniProt Q9Y336). As to the kind of experiment: Hs-Siglec9 ALPHAscreen SOP 20170721. More on the design: scale not given: direction of the effect not stated beside the values. Particulars: 10 µM. (Bead proximity is the source of the signal in Alpha formats.)
Sequence of Sialic acid-binding Ig-like lectin 9 (Homo sapiens) (Q9Y336 whole entry): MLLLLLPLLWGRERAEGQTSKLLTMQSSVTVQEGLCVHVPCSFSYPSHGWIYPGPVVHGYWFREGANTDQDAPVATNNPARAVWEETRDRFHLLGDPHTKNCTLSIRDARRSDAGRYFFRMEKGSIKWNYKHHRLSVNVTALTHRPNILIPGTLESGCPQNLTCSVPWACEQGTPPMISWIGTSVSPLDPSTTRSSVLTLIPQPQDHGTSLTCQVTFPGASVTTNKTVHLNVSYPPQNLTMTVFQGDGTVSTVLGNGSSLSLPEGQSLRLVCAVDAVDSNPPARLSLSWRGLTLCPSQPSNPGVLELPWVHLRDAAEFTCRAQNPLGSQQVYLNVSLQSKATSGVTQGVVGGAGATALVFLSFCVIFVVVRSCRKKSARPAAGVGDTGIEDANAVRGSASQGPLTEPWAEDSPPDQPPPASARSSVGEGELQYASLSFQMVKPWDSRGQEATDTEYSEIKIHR
Take `O=S(=O)(NCCN1CCCCC1Cn1cncn1)c1ccccc1` (stereo not given): the Percent Effect stood at 6.15%.
For `Cc1cccc(N2CC[C@@H]3CN(Cc4csc(C)n4)CCO[C@@H]3C2)n1`, the Percent Effect was -1.28%.
On to `CCc1nc(C2CCCN2C(=O)C2=COCC2)no1` (stereo not given), for which the Percent Effect was 1.81%.
The same measure, in the same setting: next, `O=C(NCCOc1ccc2c(c1)OCO2)N1CCC1`: 6.65%; `COCCN1C(=O)CCC12CCN(C(=O)NC(C)C)CC2`: -2.04%.
For `O=C1CN(Cc2ccc(-c3ccccc3C(=O)O)cc2)CCN1`, the Percent Effect is -5.14%.
The same measure, in the same setting: next, `CC(C)c1cc(C(=O)NCCN2CCCS2(=O)=O)n[nH]1`: 0.501%; `Cc1cnc(CN2CCCC(c3cc(C(F)(F)F)[nH]n3)C2)cn1` (stereo not given): 2.93%.
For `COCCOc1cccc(C(=O)N2CCCC(n3cccn3)C2)c1` (stereo not given), the Percent Effect was 10.5%.
On the same count and under the same terms, next, `Cc1cc(CN(C)C(=O)NCC(C)N2CCc3ccccc32)no1` (stereo not given): 14.4%; `CCn1cnnc1CNC(=O)N1CCOCC1`: 6.4%; `Cn1nc2c(cc1=O)CN(Cc1nnc(C3CC3)o1)CC2`: -13.6%.
As for `Fc1cnc(N2CCOC3(CCN(Cc4ccsc4)CC3)C2)nc1`, the Percent Effect was -6.39%.
`OCC1CCCCN1c1ccc(-c2nc(-c3ccccc3F)no2)cn1` (stereo not given): the Percent Effect was 7.51%.
On to `CCc1cc(C(=O)N2CCC(Nc3ccc(C)nn3)CC2)sc1C`, for which the Percent Effect was -0.268%.
`CC(=O)N1CCCN(CC(C)(O)c2cccc(C(F)(F)F)c2)CC1` (stereo not given): the Percent Effect turned out to be 8.53%.
Regarding `CC(C)c1ncncc1C(=O)NCCN1CCCS1(=O)=O`, the Percent Effect is -1.57%.
For `Cn1cc(-c2nc(CN3CCc4c(ncn4C4CC4)C3)cs2)cn1`, the Percent Effect was determined as 12.4%.
With `CC(C)n1ccnc1C1CCN(C(=O)c2cc[nH]n2)CC1`, the Percent Effect amounted to 10.9%.
`O=C(C1CCOC1)N1CC[C@@H](O)[C@@H]1Cc1ccccc1` (stereo not given in full): the Percent Effect is -3.29%.
As for `O=C(c1cccnc1)N1CCn2nnc(COc3cccnc3)c2C1`, the Percent Effect is -1.59%.
With `Cc1[nH]/c(=N\C(=O)c2csc(NC3CC3)n2)sc1C`, the Percent Effect is -0.99%.
As for `O=C(CSc1ccc(F)c(F)c1)NS(=O)(=O)c1ccc2c(c1)OCCO2`, the Percent Effect is -9.59%.
On the same count and under the same terms, for `O=C(C1CCOCC1)N1CC[C@H]2C[C@@H](c3ccncn3)O[C@@H]2C1` the value was 2.39%.
In the case of `Cc1ccc(OCC(=O)NS(=O)(=O)c2c(C)noc2C)cc1C`, the Percent Effect is -10.8%.
On the same count and under the same terms, for `CCn1nc2c(cc1=O)CN(CC(=O)Nc1nc(C)c(C)s1)CC2` the value was 5.55%; for `Cc1[nH]/c(=N\C(=O)c2csc(NCC(C)C)n2)sc1C`, 2.69%; for `COCCN1CCCN(C(=O)NC(C)Cn2cccn2)CC1` (stereo not given), -4.18%.
Turning to `CC(Nc1cccc(CN2CCOC2=O)c1)C(=O)N1CCNC1=O` (stereo not given), the Percent Effect worked out at 2.33%.
As to `CCn1ccnc1CN1CCCN(C(=O)c2cccc(C#N)c2)CC1`, the Percent Effect is -6.11%.
Turning to `CN(C)CCN1CCCC12CCN(C(=O)c1cccn1C)CC2`, the Percent Effect amounted to 2.81%.
Consider `O=C(CN1CCCC(c2ccc(C(=O)O)cc2)C1)NC1CC1` (stereo not given), for which the Percent Effect amounted to 8.6%.
On the same count and under the same terms, next, `CN(Cc1noc(C2CC2)n1)C1CCN(Cc2nnc(C3CC3)o2)C1` (stereo not given): -1.39%; `Cc1occc1C(=O)N1CCC2(CCC(C(=O)NCC3CC3)O2)CC1` (stereo not given): 1.13%.
As to `O=C1C(NCc2nnc3n2CCCC3)CCN1c1ccccc1` (stereo not given), the Percent Effect was -1.63%.
Consider `COc1ccccc1OC1CCN(Cc2cnc(N(C)C)nc2)CC1`, for which the Percent Effect was 3.25%.
On to `Cc1nccn1-c1cccc(C2CCCN(C(=O)c3cc[nH]n3)C2)n1` (stereo not given), for which the Percent Effect is -9.09%.
Take `Cc1ccc(CN2CCC(c3nnc(CN4CCCCC4)n3C)CC2)o1`: the Percent Effect came to 2.13%.
On to `Cc1c(F)cc(C(=O)O)cc1S(=O)(=O)Nc1cccc(C(F)F)c1`, for which the Percent Effect was determined as 2.65%.
Consider `Cc1noc(C(C)C)c1C(=O)NCCCOC(C)C`, for which the Percent Effect was 15.3%.
